The values below come from PubChem BioAssay (NCATS).

For test [1] the following is noted: Ebola virus entry assay, green fluorescence channel.
The conditions of test [2]: Ebola virus entry assay, blue channel fluorescence.
For test [3] the following is noted: Ebola virus entry assay, green fluorescence channel. The source holds these as a separate data set.
For test [4] the following is noted: Ebola virus entry assay, ratio channel readout.
The conditions of test [5]: Ebola virus entry assay, green channel fluorescence.
The conditions of test [6]: Ebola virus entry assay, blue channel fluorescence. The source holds these as a separate data set.
The conditions of test [7]: Ebola virus entry assay, reporter ratio channel; AC50: Channel type: primary unless noted; outcome: Channel type: primary unless noted.
The conditions of test [8]: Ebola virus entry assay, blue channel (ratio component).
For test [9] the following is noted: Ebola virus entry reporter assay, green channel fluorescence. (A reporter such as luciferase makes a cellular process visible.)
For test [10] the following is noted: Ebola virus entry cell assay, ratio channel.
For test [11] the following is noted: Ebola virus entry assay, ratio channel.
For test [12] the following is noted: Ebola virus entry assay, blue channel fluorescence. This is another data set of the same source.
Test [13] can be described thus: qHTS profiling of the MIPE4 collection as inhibitors of Plasmodium falciparum (3D7) proliferation (AID 743344).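 Note: scaled between DMSO vehicle wells and 0.29 µM artemisinin as full inhibition.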 As to conditions: P. falciparum 3D7 in erythrocytes, SYBR Green DNA fluorescence, 72 h. Summed up: (§1)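 Erythrocytes infected with P. falciparum (0.3% parasitemia, 2.5% hematocrit) incubated with compounds 72 h at 37 C, 5% CO2. Lysis with saponin/Triton buffer containing SYBR Green I, overnight at room temperature in the dark; DNA fluorescence (485/535 nm) normalised to 0.29 uM artemisinin and DMSO.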

Test [14] in a line: qHTS profiling of the MIPE4 collection as inhibitors of Plasmodium falciparum (DD2) proliferation (AID 743345). As to conditions: P. falciparum Dd2 in erythrocytes, SYBR Green DNA, 72 h. In a few lines:
as §1
A general note: qHTS replaces the single test concentration by a dilution series.

The nature of test [15]: qHTS profiling of the MIPE4 collection as inhibitors of Plasmodium falciparum (DD2) proliferation (Rep 2) (AID 743346). As to conditions: P. falciparum Dd2 in erythrocytes, SYBR Green DNA, 72 h; at 28.5 µM (top of the series) unless noted. Summed up:
as §1

Test [16] in a line: qHTS profiling of the MIPE4 collection as inhibitors of Plasmodium falciparum (HB3) proliferation (AID 743347).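 Note: plate controls were DMSO vehicle wells for no effect and artemisinin wells for full effect.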 The note with it: P. falciparum HB3 in erythrocytes, SYBR Green DNA, 72 h; at 28.5 µM (top of the series) unless noted. In a few lines: as §1
Setting [17] is: at 28.5 µM (top of the series) unless noted.
Where [18] appears, read: at 0.217 µM (top of the series).

For some of these results: Measured potencies and affinities stand elsewhere. The source made the active and inactive calls. Numbered stars: 1 amine (or outer) side, 2 acyl side, 3 side chain; on linkers, the order of the positions; unused ones are H or OH. Starred links: 1 amine or outer side, 2 acyl side, 3 side chain; linkers in the order of their positions; H or OH if unused. Positions of bridges follow the written chain, without caps; N, C: chain ends. Bridge positions count the residues as written; N and C are the ends. Non-standard residues stand in square brackets, D forms with d. Square brackets hold non-standard residues; d marks the D form. Residues, ends and D or L forms follow the SMILES beside them. Peptide text beside a SMILES is read from it. I, II: the chains in the order shown. ξ: configuration not given here. *: point of attachment. Actinocin(9to1) = Cc1c2oc3c(C)ccc(C(=O)[*:1])c3nc-2c(C(=O)[*:2])c(N)c1=O; ΔAla(3-NHCONH2) = NC(=O)NC=C(N)C(=O)O; X1 = NC1=NCCC(C(N[*:1])C(=O)[*:2])N1; NMeV = CN[C@H](C(=O)O)C(C)C; ξβ3hOrn = NCCCC(N)CC(=O)*; Dap = NC[CH](N)C(=O)O; Sar = CNCC(=O)O
Throughout, for efficacy: 0% is about no effect.

Turning to `O=C(O)CCCc1ccccc1`, the efficacy in test [1] is -16.1% (inactive). The result in [2], in [3], in test [4], in [5], in test [6] and in test [7] was inactive. Also, the outcome in test [8], in test [9] and in [10] was inactive.
Take `Cc1c2oc3c(C)ccc(C(=O)N[C@@H]4C(=O)N[C@H](C(C)C)C(=O)N5CCC[C@H]5C(=O)N(C)CC(=O)N(C)[C@@H](C(C)C)C(=O)O[C@@H]4C)c3nc-2c(C(=O)N[C@@H]2C(=O)N[C@H](C(C)C)C(=O)N3CCC[C@H]3C(=O)N(C)CC(=O)N(C)[C@@H](C(C)C)C(=O)O[C@@H]2C)c(N)c1=O` (I: T[dV]P[Sar][NMeV] / II: T[dV]P[Sar][NMeV]; ester I:1-I:C, II:1-II:C; linker I:N-II:N via Actinocin(9to1)): in test [1], the efficacy was 27.3% (inactive). Moreover, the outcome in test [2], in [3], in test [4], in test [11], in [5] and in [6] was inactive. The outcome in test [7], in test [8] and in [10] was inactive.
As to `CN1C(=O)CC(C)(c2ccccc2)C1=O` (configuration not stated), the efficacy in test [1] is -45.4% (inactive). Moreover, the result in test [2], in test [3], in [4], in [12], in [6] and in [7] was inactive. Besides, the result in test [8], in test [9] and in test [10] was inactive.
Consider `CC(=O)Nc1nnc(S(N)(=O)=O)s1`, for which the efficacy in test [1] is -19.1% (inactive). The molecule was called inactive in test [2], in test [3], in test [4], in test [12], in test [6] and in test [7]. Moreover, the outcome in test [8], in test [9] and in [10] was inactive.
Consider `CC(=O)O[C@]1(C(C)=O)CC[C@H]2[C@@H]3C=C(Cl)C4=CC(=O)[C@@H]5C[C@@H]5[C@]4(C)[C@H]3CC[C@@]21C`, for which the efficacy in [1] is 67.4% (inactive). In addition, the call in test [2], in test [3], in [4], in test [8] and in test [10] was inactive. In addition, the AC50 in [11] and in test [7] was 3.55 µM (active) throughout.
Take `NCC1(CC(=O)O)CCCCC1`: the parasite growth, % of DMSO control in test [13] (setting [17]) was 58.3%. Moreover, the parasite growth remaining, % of DMSO control (lower = more inhibition) in test [14] (setting [17]) turned out to be 87.6%. The same molecule gave a parasite growth, % of control (lower = inhibition) in test [15] of 75.9%. Besides, in test [16], the growth, % of control was 94.9%. Further, the efficacy in [1] was -9.69% (inactive). For the same molecule, the result in test [2], in test [3], in [4], in test [11], in [5] and in [6] was inactive. In addition, the outcome in test [7], in test [8] and in [10] was inactive.
Turning to `COC(=O)[C@@H]1CC2=CC(=O)CC[C@]2(C)[C@@]23O[C@@H]2C[C@@]2(C)[C@@H](CC[C@@]24CCC(=O)O4)[C@H]13`, the efficacy in test [1] is -15.8% (inactive). Also, the molecule was classed as inactive in [2], in test [3], in [4], in test [5], in [6] and in test [7]. The outcome in [8], in [9] and in test [10] was inactive.
Regarding `NCCCC(N)CC(=O)NCC1NC(=O)C(CO)NC(=O)C(N)CNC(=O)C(C2CCN=C(N)N2)NC(=O)C(=CNC(N)=O)NC1=O` (stereo not drawn) (H-[Dap]S[Dap](ξβ3hOrn)[ΔAla(3-NHCONH2)][X1]; lactam 1-C; configuration not given here), the parasite growth, % of DMSO control in test [13] (setting [18]) came to 92.7%; in test [13] (at 28.5 µM (top of the series)), 101%. In addition, the parasite growth remaining, % of DMSO control (lower = more inhibition) in test [14] (setting [18]) was found to be 92.4%; in [14] (at 28.5 µM (top of the series)) it was 100%. In addition, the efficacy in test [1] was 13% (inactive). In addition, the molecule was called inactive in test [2], in test [3], in test [4], in test [5], in test [6] and in test [7]. Besides, the outcome in test [8], in test [9] and in test [10] was inactive.
On to `Cc1cccc(Nc2ccncc2S(=O)(=O)NC(=O)NC(C)C)c1`, for which the efficacy in test [1] was -34.9% (inactive). The molecule was called inactive in test [2], in test [3], in [4], in test [5], in test [6] and in [7]. The outcome in [8] and in test [10] was inactive.
Take `NC(=O)OCC(COC(N)=O)c1ccccc1`: the efficacy in test [1] was -25.6% (inactive). In addition, the molecule was classed as inactive in test [2], in test [3], in test [4], in [5], in test [7] and in test [8]. For the same molecule, the molecule was called inactive in [9] and in [10].
Regarding `CC(S)C(=O)NCC(=O)O` (configuration not stated), the efficacy in [1] was -25.6% (inactive). Besides, the molecule was called inactive in test [2], in test [3], in [4], in test [6], in test [7] and in [8]. The result in test [10] was inactive.
Consider `Nc1[nH]c(=O)ncc1F`, for which the efficacy in test [1] is 14.3% (inactive). For the same molecule, the call in test [2], in [3], in test [4], in [5], in test [6] and in test [7] was inactive. The result in [8], in [9] and in [10] was inactive.
`CC1Cc2ccccc2N1NC(=O)c1ccc(Cl)c(S(N)(=O)=O)c1` (configuration not stated) yielded a parasite growth, % of DMSO control in [13] (setting [17]) of 83.7%. The molecule further yielded a parasite growth remaining, % of DMSO control (lower = more inhibition) in test [14] (setting [17]) of 34.3%. The molecule also came in with a parasite growth, % of control (lower = inhibition) in test [15] of 84.2%. The efficacy in test [1] is 11.5% (inactive). Besides, the molecule was called inactive in test [2], in test [3], in test [4], in [5], in test [6] and in [7]. In addition, the outcome in test [8] and in test [10] was inactive.
Take `CC(C)NC[C@@H](O)COc1ccc(CC(N)=O)cc1`: the efficacy in [1] is -16.3% (inactive). Also, the molecule was called inactive in [2], in test [3], in test [4], in [5], in test [6] and in test [7]. The result in test [8], in test [9] and in test [10] was inactive.
In the case of `C1N2CN3CN1CN(C2)C3`, in test [1], the efficacy was 14.5% (inactive). For the same molecule, the molecule was called inactive in [2], in test [3], in test [4], in test [5], in test [6] and in [7]. Moreover, the result in test [8], in test [9] and in test [10] was inactive.
Turning to `C[C@@H](O)[C@H]1C(=O)N2C(C(=O)O)=C(S[C@@H]3CN[C@H](C(=O)N(C)C)C3)[C@H](C)[C@H]12`, the efficacy in test [1] is 17.9% (inactive). The result in [2], in [3], in [4], in test [5], in test [6] and in test [7] was inactive. Also, the result in test [8], in test [9] and in test [10] was inactive.
As to `N[C@@H]1CONC1=O`, the efficacy in test [1] is -13.4% (inactive). Further, the molecule was called inactive in test [2], in [3], in test [4], in [5], in test [6] and in test [7]. The outcome in test [8] and in test [10] was inactive.
On to `NC(=O)N1c2ccccc2CC(=O)c2ccccc21`, for which the efficacy in test [1] is -11.2% (inactive). In addition, the outcome in [2], in test [3], in [12], in test [5], in test [6] and in test [7] was inactive. Besides, the outcome in test [8], in test [9] and in [10] was inactive.
For `CC1=NS(=O)(=O)c2cc(Cl)ccc2N1`, the efficacy in [1] was -18.7% (inactive). For the same molecule, the molecule was called inactive in [2], in test [3], in [11], in test [5], in test [6] and in test [7]. Also, the outcome in test [8], in test [9] and in test [10] was inactive.
In the case of `CC(C(=O)O)c1cccc(C(=O)c2ccccc2)c1` (configuration not stated), in test [1], the efficacy was 11.5% (inactive). Besides, the molecule was classed as inactive in test [2], in test [3], in test [12], in [5], in test [6] and in [7]. Moreover, the result in [8] and in test [10] was inactive.

In general, AC50 refers to the concentration giving half of the maximal activity seen.
